DT40 TDP1 no CPT: qHTS for Inhibitors of human tyrosyl-DNA phosphodiesterase 1 (TDP1): qHTS in cells in absence of CPT; DT40 Tdp1-/- hTDP1 cells, no CPT, ATP luminescence, 48 h; Potency, µM (highest dose often 46.2 µM), for the others: at the top dose activity change, negative = growth inhibition, actives largely listed as inhibitors; actives 15% (n = 420,000); AID 686978, 2013; note: potency is the fitted concentration of half-maximal effect; % is set by controls: 0 for no effect and ±100 for the full control effect; nearly all actives have a fitted effect of over 55% in size
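Compound effects on proliferation are scored in DT40 Tdp1-/-;hTDP1 cells in the absence of CPT. ATP levels (CellTiter-Glo luminescence) are recorded after a ≥48 hr, 37 °C incubation.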
IL1B secr inh: inflammasome signaling inhibition, IL-1 beta readout | actives 4.7% (n = 360,000) | AID 743279 | activity change, % at 57.5 µM | THP-1 LPS/ATP IL-1B secretion, AlphaLISA, 16 h; active compounds read low; in the data active = activity change below about -50%; inconclusive = mostly about -30% to -49%; note: % is set by controls: 0 for no effect and ±100 for the full control effect
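THP-1 cells pretreated 1 hr with compounds (up to 57.5 uM final), then stimulated with LPS (250 ng/mL final) plus ATP (1.25 mM final); secreted IL-1B measured by AlphaLISA after 16 hr, decreased signal indicating inhibition.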
D3 antag: D3 dopamine receptor (human) antagonism; P35462; AID 652054; D3R cells, DiscoveRx beta-arrestin luminescence, antagonist mode; active compounds read low; actives 2.5% (n = 360,000); max response, negative = inhibition, %; in the data active = max response below about -50%; inconclusive = no clear call, values can overlap the other calls; note: % is set by controls: 0 for no effect and ±100 for the full control effect
Target sequence (P35462 whole entry, looked up): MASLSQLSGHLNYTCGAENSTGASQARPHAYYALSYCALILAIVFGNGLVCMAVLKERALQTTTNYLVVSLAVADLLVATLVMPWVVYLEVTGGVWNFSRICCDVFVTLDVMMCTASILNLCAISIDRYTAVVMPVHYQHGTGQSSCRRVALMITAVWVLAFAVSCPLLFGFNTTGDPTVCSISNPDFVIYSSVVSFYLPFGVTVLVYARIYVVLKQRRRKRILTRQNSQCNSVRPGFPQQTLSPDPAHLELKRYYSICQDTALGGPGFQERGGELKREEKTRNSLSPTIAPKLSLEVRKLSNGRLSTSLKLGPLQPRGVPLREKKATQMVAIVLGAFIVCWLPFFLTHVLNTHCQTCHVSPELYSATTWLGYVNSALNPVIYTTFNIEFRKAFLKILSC
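Cells expressing the human receptor were seeded at 1500 cells/well, incubated overnight at 37 degrees C in 5% CO2, then exposed to library compounds with dopamine controls for 90 minutes at 37 degrees C before luminescent detection.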
ClpP mod: qHTS Assay for Activators of ClpP; actives 1.9% (n = 340,000); AID 651965, 2013; ATP-dependent Clp protease proteolytic subunit (Bacillus subtilis (strain 168)), P80244; purified B. subtilis ClpP, FRET peptide cleavage, 20 min; Potency, µM (doses to about 57.5 µM), for inactives: at the highest dose activity change, negative = active; active = well fitted falling curve with a large enough effect; inconclusive = small, poorly fitted or top-dose-only effect; inactive = no such curve, though single readings can be large or run the other way; note: potency is the fitted concentration of half-maximal effect; the source files actives as falling curves though it sought activators and does not explain the sign; nearly all actives have a fitted effect of over 65% in size
Target sequence (P80244 whole entry, looked up): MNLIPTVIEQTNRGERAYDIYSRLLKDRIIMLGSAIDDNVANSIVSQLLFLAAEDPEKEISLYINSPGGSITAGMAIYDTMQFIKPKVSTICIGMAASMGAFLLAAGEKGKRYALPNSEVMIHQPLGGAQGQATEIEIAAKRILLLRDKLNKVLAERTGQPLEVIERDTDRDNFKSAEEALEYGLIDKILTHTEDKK
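ClpP 10 microg/mL final, pH 8 Tris/KCl buffer with BSA, glycerol, Tween-20; compound pinned in; FRET-FV substrate; RT 20 min; Ex320/Em430; ΔFRET vs ADEP 5.8 microM, DMSO, no enzyme.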
D3 ag: activates the human D3 dopamine receptor; P35462; D3R DiscoveRx beta-arrestin cells, luminescence, 90 min; max activation, %; actives 0.58% (n = 410,000); AID 652048; in the data active = max activation above about 30%; note: 0% is about no effect
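Agonist-mode cell screen: cells plated at 1500/well and incubated overnight at 37 °C, then exposed to library compounds for 90 min at 37 °C. Detection reagent was added for 30–60 min at room temperature, and luminescence was read.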
TDP1 cell CPT: DT40-hTDP1 cell growth loss with CPT; chicken DT40 Tdp1-/-;hTDP1 cells + 20 nM CPT, ATP luminescence, 48 h; AID 686979; Potency, µM (highest dose often 46.2 µM), without a hit: at the top dose activity change, negative = growth inhibition, usual class: inhibitors; actives 12% (n = 420,000); note: potency is the fitted concentration of half-maximal effect; % is set by controls: 0 for no effect and ±100 for the full control effect; nearly all actives have a fitted effect of over 55% in size
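Chicken DT40 Tdp1-/- cells complemented with human TDP1, 400 cells/well, exposed to compounds plus 20 nM camptothecin for at least 48 h at 37 C; viability read as ATP content by CellTiter-Glo luminescence.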
Numbers without * were called inactive; u = inconclusive; x = no result shown. Shown are actives, neighbours in structure and some others; about 21% of the full set was active somewhere. Unless noted, calls come from the whole dose curve; as a rule, active = well fitted inhibition curve with a large enough effect; inconclusive = small, poorly fitted or top-dose-only effect; inactive = flat fitted curve, though single readings scatter.

SMILES | DT40 TDP1 no CPT | IL1B secr inh | D3 antag | ClpP mod | D3 ag | TDP1 cell CPT
COc1ccc(NC(=O)C2CCN(S(=O)(=O)c3cc(-c4noc(C)n4)ccc3C)CC2)cc1 | u | x | x | -2% | -12 | -27%
COc1cccc(CNCCSc2nnnn2-c2ccccc2)c1OC | 23µM* | x | x | -1% | -18 | u
CCOc1ccc(S(=O)(=O)NCc2ccccn2)c(C)c1C | -18% | 48 | -13 | x | 0 | 23µM*
Cc1ccc(CN(Cc2ccco2)C(=O)COc2ccc(C)c(C)c2)cc1 | 16µM* | x | x | -2% | -26 | 23µM*
Cc1ccccc1-n1ncc2c(SCC(=O)NC3CCCC3)ncnc21 | 7.3µM* | -71* | 11 | x | 7 | 21µM*
CC(C)(C)c1ccc(OCC(=O)NNC(=O)CCc2ccccc2)cc1 | -10% | 19 | u | 1% | 4 | 1%
CCCc1cc(=O)[nH]c(SCC(=O)N2CC3(C)CC2CC(C)(C)C3)n1 (configuration not stated) | 15% | 0 | 2 | 2% | 1 | 2%
Cc1cc(NC(=O)CSc2nc3cc(Cl)ccc3o2)no1 | 2.6µM* | 46 | 8 | x | 5 | 4.6µM*
COc1ccccc1N1CCN(C(=O)Cn2cnc3sc(C)c(S(=O)(=O)N4CCC(C)CC4)c3c2=O)CC1 | u | x | x | 0% | 1 | u
CC1(Cc2ccc(OC(F)(F)F)cc2)C(=O)Nc2ccc(OC(F)(F)F)cc21 (configuration not stated) | u | -13 | 0 | 3% | 11 | u
Cc1ccc(C(=O)NCC(=O)N2CCN(c3cccc(Cl)c3)CC2)s1 | u | -10 | -3 | x | -4 | -23%
Cc1ccc(Sc2ccc(CO)cc2[N+](=O)[O-])cc1 | u | 0 | u | x | -8 | 13%
O=C(NCCN1CCCC1)c1ccccc1Cl | 0% | 1 | -15 | 1% | -20 | -11%
CC1(C(=O)N2Cc3ccccc3C2)CCN1C(=O)Cc1ccccc1 (configuration not stated) | u | 5 | 0 | -3% | -5 | u
Cc1c(C)n(Cc2ccc(F)cc2)c2ccc(C(=O)N3CCN(c4ccc(Cl)cc4)CC3)cc12 | u | x | x | -23% | -3 | 18µM*
FC(F)(F)c1ccc(CN2C[C@@H]3C(c4ccc(Cl)nc4)C4(c5cccnc5)CC3(C4)[C@H]2c2ccccc2)cc1 (some centres not stated) | 16µM* | -12 | -12 | -4% | -15 | u
O=C1C=CC(=O)N1c1ccccc1N1C(=O)C=CC1=O | 0.58µM* | -98* | -113* | x | -38 | 0.92µM*
CCOc1ccc(OCCC(=O)N(CC)CC(=O)Nc2c(F)cccc2F)cc1 | -1% | 13 | 13 | 0% | 5 | 4%
CCOc1cccc(C(=O)NC(=S)Nc2ccccc2)c1 | u | 14 | -11 | 4% | -8 | u
O=P(Cc1ccncc1)(c1ccccc1)c1ccccc1 | -2% | 15 | 0 | 1% | 0 | -1%
Cc1cc(C)c(Cn2c(C3CC(=O)N(c4ccc(F)cc4)C3)nc3ccccc32)c(C)c1 (configuration not stated) | u | x | x | 0% | 4 | -12%
O=C(CN(Cc1ccc(Br)cc1)S(=O)(=O)c1ccccc1)NCc1ccccn1 | u | -14 | 4 | 1% | 1 | -28%
O=[N+]([O-])c1ccc(O)c(CN2CCCCCC2)c1 | 12% | 18 | -7 | 1% | 2 | 5%
Cc1ccc(C(=O)N/C(=C/c2ccc(-c3ccc([N+](=O)[O-])cc3)o2)C(=O)NCCCN(C)C)cc1 | 21µM* | x | -25 | x | -14 | 21µM*
COc1cc(/C=C/c2cncc(/C=C/c3cc(OC)c(OC)c(OC)c3)c2)cc(OC)c1OC | -12% | x | x | -6% | x | -7%
SMILES | DT40 TDP1 no CPT | IL1B secr inh | D3 antag | ClpP mod | D3 ag | TDP1 cell CPT
CC1=C(C(=O)OCCNC(=O)c2ccccc2O)C(c2ccccc2[N+](=O)[O-])C(C(=O)OCC2CCCO2)=C(C)N1 (configuration not stated) | 18µM* | -58* | 0 | -1% | -7 | 18µM*
Cn1c(=NC(=O)COc2ccccc2)sc2cccc(F)c21 | -28% | 1 | 2 | -1% | 4 | -19%
Cc1cccc(-n2ncc3c(N4CCN(c5ccccc5)CC4)ncnc32)c1 | u | x | x | 33% | 9 | 21µM*
COc1ccc(NC(=O)c2cc([N+](=O)[O-])ccc2NC(=O)CNCc2ccccn2)c(OC)c1 | 13µM* | -8 | -13 | -3% | 11 | u
O=C1Cc2c([nH]c3ccc([N+](=O)[O-])cc23)-c2ccccc2N1 | 1.8µM* | -99* | -23 | -2% | -24 | 1.8µM*
COc1cccc(CCNc2ncnc3c2nnn3C)c1 | 8.2µM* | x | x | -2% | 6 | u
CCOc1ccc(S(=O)(=O)Nc2cc(C)ccn2)c2ccccc12 | u | 18 | 56 | -8% | 32* | u
CCCSc1ccc([C@H]2N[C@@](C)(C(=O)OC)[C@H]3C(=O)N(C)C(=O)[C@@H]23)cc1OC | u | 27 | 0 | -12% | 11 | -6%
Cc1nn(C(=O)c2ccccc2)c(C)c1Sc1ccc(Cl)cc1 | 8.2µM* | x | x | -9% | -2 | u
O=C(c1ccc(=O)oc1)N1CCN(c2ccc(F)cc2)CC1 | 1% | -20 | u | 32µM* | -5 | -29%
COc1ccc(-c2noc(CCC(=O)Nc3cc(OC)ccc3OC)n2)cc1 | 21µM* | -6 | 8 | 2% | 1 | -25%
